# Mtb UGM inh – blocks M. tuberculosis UGM enzyme. P9WIQ1. purified UGM, fluorescence polarization probe displacement. inhibition, % at 10 µM. 320,000 tested, 0.06% active. AID 504406; in the data active = inhibition above about 10%, passing the limit was not always enough
# PriA SSB inh – blocks PriA binding to SSB C-terminal tail; AlphaScreen SSBct-PriA binding, biotinylated peptide; inhibition, % at 33 µM; 430,000 tested, 0.6% active; AID 1272365; in the data active = inhibition mostly above about 37%, no sharp cut-off; inactive = mostly below about 20%;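 also: plate controls were negative control peptide for no effect and reference peptide for full effect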
# GDH-TPI counter-1 – inhibits GDH-TPI coupling enzymes, artifact for Mtb FBA screen | inhibition, % at 4.8 µM | 360,000 tested, 1.2% active | GDH-TPI coupled enzyme counterscreen, NADH absorbance | AID 588335; in the data active = inhibition above about 30%;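 also: 0% = DMSO wells and 100% = wells lacking the enzyme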
# Mtb bLac sens – beta-lactam sensitization of Mtb H37Rv | M. tuberculosis H37Rv growth with meropenem, percent inhibition | inhibition, % at 25 µM | 330,000 tested, 0.27% active; call rule not given here;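 also: growth measured after seven days incubation then overnight dye step; 0% = bacteria only wells and 100% = bacteria with antibiotic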
# Rv3671c protease – inhibitors of M. tuberculosis serine protease Rv3671c; inhibition, % at 5.96 µM; AID 2606; 320,000 tested, 0.048% active; in the data active = inhibition above about 38%;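 also: extracellular domain of Rv3671c used as enzyme; 0% = enzyme with DMSO and 100% = no enzyme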
# Target sequence (P9WHR9 whole entry, looked up, the tested form may be a part): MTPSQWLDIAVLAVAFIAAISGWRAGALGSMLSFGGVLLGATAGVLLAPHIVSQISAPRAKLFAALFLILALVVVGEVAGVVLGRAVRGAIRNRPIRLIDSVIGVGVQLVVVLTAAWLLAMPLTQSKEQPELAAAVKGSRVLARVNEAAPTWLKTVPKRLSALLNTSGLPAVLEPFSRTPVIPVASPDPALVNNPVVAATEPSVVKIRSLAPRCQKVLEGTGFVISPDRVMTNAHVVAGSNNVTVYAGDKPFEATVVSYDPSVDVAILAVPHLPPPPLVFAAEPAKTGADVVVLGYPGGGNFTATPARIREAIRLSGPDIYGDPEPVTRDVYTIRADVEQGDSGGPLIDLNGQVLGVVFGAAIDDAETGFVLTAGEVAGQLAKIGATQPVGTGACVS
# Mtb FBA inh – inhibits M. tuberculosis FBA enzyme; P9WQA3; inhibition, % at 1 µM; 360,000 tested, 2.3% active; purified M. tuberculosis FBA, fluorescence read-out; AID 588726;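 also: 0% = vehicle and 100% = reference inhibitor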
# Mtb FBA inh conf – Mtb FBA inhibition, confirmed | 5,600 tested, 78% active | inhibition, % at 1 µM | shares compounds with Mtb FBA inh | purified M. tuberculosis FBA, fluorescence read-out;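 also: 0% = vehicle wells and 100% = reference inhibitor wells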
# GDH-TPI counter-2 – GDH-TPI inhibition counter-screen for FBA inhibitors | shares compounds with Mtb FBA inh | GDH-TPI coupled enzyme counterscreen, fluorescence | inhibition, % at 1 µM | 5,600 tested, 81% active | AID 652141; in the data active = inhibition above about 10%
# GDH-TPI dose – counter-screen for M. tuberculosis FBA inhibitors: GDH-TPI dose response | shares compounds with Mtb FBA inh | GDH-TPI coupled enzyme assay, fluorescence, artifact counterscreen | IC50, µM | 170 tested, 79% active | AID 652145; call rule not given here
# * = called active by the depositor; / = no result given; + = active, no number. This is a sample that favours compounds with a hit; in the whole collection about 3.2% have one here. Rule as the data show it, unless noted: active = inhibition above about 27%; inactive = the rest.
SMILES,Mtb UGM inh,PriA SSB inh,GDH-TPI counter-1,Mtb bLac sens,Rv3671c protease,Mtb FBA inh,Mtb FBA inh conf,GDH-TPI counter-2,others
Cc1nn(C2CCS(=O)(=O)C2)c2nc(-c3ccco3)cc(C(=O)Nc3nc4ccccc4s3)c12 (stereo not drawn),/,-10,/,/,/,/,/,/,
Cc1cccc2cc(C#N)c(NCCNS(=O)(=O)c3ccc4c(c3)OCCO4)nc12,0,-20,16,0,-12,47*,125*,93*,
Nc1c(C(=O)NCCN2CCOCC2)c2nc3ccccc3nc2n1Cc1ccco1,-1,-4,19,-18,-6,86*,98*,96*,
Cc1cc2c([nH]c3ccccc32)c(C)n1,-1,-10,0,0,5,96*,2,-7,
CCCN1CCCc2cc(CCNC(=O)COCC)ccc21,/,51,/,/,/,/,/,/,
CCCCc1cc(=O)oc2c(C)c(OCc3nn[nH]n3)ccc12,-3,1,12,-7,-10,28*,59*,43*,
COC(=O)C1=CNC=C(C(=O)OC)C1c1cccc2ccccc12,2,5,-3,1,-4,26,/,/,
CN(C)C(CNC(=O)c1cccs1)c1ccsc1 (stereo not drawn),/,8,/,/,/,/,/,/,
N=c1c(C(=O)NCC2CCCO2)cc2c(=O)n3ccccc3nc2n1Cc1ccco1 (stereo not drawn),8,-2,10,1,7,28*,+,192*,
O=S(=O)(c1ccccc1)c1cnc2ccccc2c1,-1,-5,5,-3,14,-2,/,/,
COc1ccc(-c2c(C)oc3c(CN4CCOCC4)c(O)ccc3c2=O)cc1,-1,-13,10,-9,11,104*,60*,51*,
O=c1oc(-c2cccs2)nc2ccccc12,3,-20,17,-2,37,-9,/,/,
CN(C)CCN(C(=O)Cc1cccs1)c1nc2ccccc2s1,/,-6,/,/,/,/,/,/,
Cc1ccc(CC(=O)N2CC(=O)Nc3ccccc32)cc1,/,-13,/,/,/,/,/,/,
c1ccc(CCn2c(-c3cccs3)nc3ccccc32)cc1,/,-4,/,/,/,/,/,/,
NC(=O)c1ccccc1Br,0,7,10,-4,3,0,/,/,
COC(=O)c1cc(-c2c(C)oc3cc(O)ccc3c2=O)c(C)o1,-1,-9,29,3,-1,76*,29*,32*,
O=C(COc1ncnc2scc(-c3ccc(Cl)cc3)c12)NCc1ccco1,0,2,1,92,-2,83*,5,-2,
COc1ccc2[nH]c3c(N4CCN(Cc5ccc6c(c5)OCO6)CC4)ncnc3c2c1,0,30,17,97,20,35*,79*,53*,
Cc1nnc(SCC(=O)NCc2ccco2)n1-c1ccc(F)cc1,-1,-2,4,1,0,-4,/,/,
CCOc1cc(-c2nnc(NC(=O)c3cc(Cl)sc3Cl)o2)cc(OCC)c1OCC,/,-6,/,/,/,/,/,/,
Cc1[nH]c2ccccc2c1C(=O)C(=O)N1CCN(c2ccc([N+](=O)[O-])cc2)CC1,/,-8,/,/,/,/,/,/,
Cc1oc(C)c(C(=O)Nc2ccc(CC(=O)O)cc2)c1C(=O)Nc1ccc(CC(=O)O)cc1,7,-5,-3,1,4,48*,13,-5,GDH-TPI dose=>10
CCNC(=O)c1c(O)c2ccccc2[nH]c1=O,-2,0,2,15,-1,48*,180*,141*,
Cc1ccccc1-n1sc2cc(F)ccc2c1=O,3,-7,-1,100,4,3,/,/,
SMILES,Mtb UGM inh,PriA SSB inh,GDH-TPI counter-1,Mtb bLac sens,Rv3671c protease,Mtb FBA inh,Mtb FBA inh conf,GDH-TPI counter-2,others
COCC(=O)Nc1c(C)nc2sc(C)c(C)n2c1=O,/,-7,/,/,/,/,/,/,
Cc1cccc(-c2oc3ccc(-c4ccc5c(c4)OCO5)cc3c2/C=C/c2ccc(N)cc2)c1,2,-4,21,34,15,44*,135*,120*,
COc1ccc(-c2nc(SC(CC(=O)NCc3ccco3)c3cc(OC)c(OC)c(OC)c3)n[nH]2)cc1 (stereo not drawn),/,-11,/,/,/,/,/,/,
CCOC(=O)c1c(NC(=O)c2ccco2)n(C2CCCCC2)c2nc3ccccc3nc12,1,17,15,68,-32,63*,14,9,GDH-TPI dose=2.9*
CCOC(=O)c1oc2cccc(OCC(O)CNC(C)C)c2c1C (stereo not drawn),-1,-6,8,-17,1,91*,11,-4,GDH-TPI dose=1.5*
Cc1cc(OC(C)C(=O)NCCCN2CCOCC2)c2c(C)c(C)c(=O)oc2c1 (stereo not drawn),0,-10,9,-10,-7,64*,168*,181*,
COc1ccccc1C(=O)Nc1ccc2scnc2c1,/,7,/,/,/,/,/,/,
Cc1ccccc1OCC(=O)N[C@@H]1CNC(=O)C1,/,-4,/,/,/,/,/,/,
Cc1ccc2nc(N(CCCN(C)C)C(=O)c3ccc(Br)s3)sc2c1,-2,11,13,-6,-8,3,/,/,
NC(=O)c1ccccc1NS(=O)(=O)Cc1ccc(Cl)cc1,2,0,-6,1,-1,70*,-9,-8,
CCOC(=O)c1c(-c2ccccc2)oc2ccc(OCC(O)CNCCN(C)C)cc12 (stereo not drawn),-1,11,7,92,-2,42*,1,-1,
CCCCCCC(=O)N/N=C\c1cc(Br)ccc1O,/,-11,/,/,/,/,/,/,
O=C(O)c1ccccc1-c1nc(-c2ccccc2)c(-c2ccccc2)[nH]1,1,-19,6,-1,13,3,/,/,
Cc1ccnc(NC(=O)c2cc(S(=O)(=O)N3CCCCC3)ccc2Cl)c1,2,-12,9,4,3,38*,92*,84*,
CCN1CCSc2ccc(C(=O)NCc3cccc(Br)c3)cc21,1,-16,6,-4,8,40*,107*,82*,
CC(C)OCCCn1c(=N)c(C(N)=S)cc2c(=O)n3ccccc3nc21,3,12,8,7,-4,71*,92*,81*,
Cc1ccc(Cn2c(=N)c(C(=O)NC3CCCC3)cc3c(=O)n4ccccc4nc32)cc1,2,0,9,8,-7,53*,99*,98*,
C[C@@H](CC(=O)N1CCC(Cc2ccccc2)CC1)CC1=NS(=O)(=O)c2ccccc2N1,/,-8,/,/,/,/,/,/,
Cc1cc(-c2ccc(NC(=O)c3ccc(Br)cc3)c(C)c2)ccc1NC(=O)c1ccc(Br)cc1,/,-11,/,/,/,/,/,/,
O=C1NC(=NS(=O)(=O)Cc2ccccc2)S/C1=C/c1cc([N+](=O)[O-])ccc1O,/,-11,/,/,/,/,/,/,
Nc1ccccc1C(=O)OCC(=O)N1CCc2ccccc21,/,-1,1,/,/,35*,59*,43*,

# Screens (PubChem BioAssay)
